# Assay results from article PMC5540273 (PLoS ONE, 2017).
# Test system: TAOK1
# Conditions: concentration: 1 μM, replicates: in singlicate; n = 1
# 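Note: KINOMEscan kinase panel screen.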
row,Compound,%Inh [%]
1,c1ccc(Oc2ccc(Nc3ccnc4cc(-c5ccc(CNCCN6CCOCC6)o5)ccc34)cc2)nc1 [GW567145],0
2,Cn1cc(-c2[nH]c3cc(NC(=O)[C@H](N)C4CCCCC4)cc4c3c2C=NNC4=O)cn1,0
3,O=C(Nc1cccc(-c2nn3ccccc3c2-c2ccnc(Nc3cccc(F)c3)n2)c1)c1c(F)ccc(F)c1Cl [GSK357952],33
4,Cc1ccc(C)c(NC(=O)NC2CCN(c3ccnc(Nc4ccc(F)cc4)n3)C2)c1 (stereo not drawn) [GSK1379720],0
5,O=C(Nc1n[nH]c2cc(-c3ccoc3)ccc12)C1CC1 [SB-738481],65
6,COc1cccc(C(=O)Nc2cccc(Oc3ccc4nc(NC(=O)C5CC5)cn4n3)c2)c1,34
7,Cc1ccc(S(=O)(=O)Nc2ccc(Nc3nccc(Nc4cccc5[nH]ncc45)n3)cc2)cc1 [GSK581271],0
8,CN(C)Cc1ccc(-c2ccc3c(Nc4ccc(Oc5ccccn5)cc4)ccnc3c2)o1 [GW567148],0
9,Nc1ncc(-c2ccc3nccc(-c4ccncc4)c3c2)cc1S(=O)(=O)N1CCOCC1 [GSK1627798],0
10,CC(=O)Nc1nc2cnc(Nc3cc(NC(=O)c4cccc(C5(C#N)CC5)c4Cl)ccc3C)nc2s1,0
11,Cl.Cl.NCC(NC(=O)c1cc(-c2ccccc2)c(-c2ccnc3[nH]ccc23)s1)c1ccccc1 (stereo not drawn) [GSK1321561],4
12,COc1cccc(C2=C(Nc3ccc(Cl)c(C(=O)O)c3)C(=O)NC2=O)c1 [SB-390769],100
